What all share (experiment): DAPPL (digital affinity profiling via proximity ligation, sequencing); 10 mM Tris-HCl pH 7.5, 50 mM NaCl, 1 mM DTT, 4% glycerol, room temperature, 30 min; GST-TFs on glutathione beads, 16-mer random dsDNA library, 0.1% formaldehyde crosslink after washing; high values mean tight binding
One assay addresses T1, FLI1 (Homo sapiens, UniProt Q01543 1-452).
T1 sequence: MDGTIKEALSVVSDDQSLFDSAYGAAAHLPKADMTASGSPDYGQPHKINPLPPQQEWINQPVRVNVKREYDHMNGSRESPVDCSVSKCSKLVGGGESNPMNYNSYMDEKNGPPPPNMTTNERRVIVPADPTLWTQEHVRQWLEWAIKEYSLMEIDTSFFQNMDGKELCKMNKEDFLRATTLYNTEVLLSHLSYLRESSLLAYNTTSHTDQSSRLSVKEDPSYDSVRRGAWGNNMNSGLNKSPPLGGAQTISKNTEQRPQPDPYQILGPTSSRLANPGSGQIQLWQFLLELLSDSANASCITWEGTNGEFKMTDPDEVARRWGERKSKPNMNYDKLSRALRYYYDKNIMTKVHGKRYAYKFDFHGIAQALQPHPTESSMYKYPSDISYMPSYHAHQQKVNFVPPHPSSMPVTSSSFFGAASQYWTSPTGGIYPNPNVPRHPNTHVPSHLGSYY
Particulars: protein: recombinant; tags: N-terminal GST; dsDNA, one strand shown. Summed up:
(§1)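 Human transcription factors were made in yeast as GST fusions, captured on glutathione beads and barcoded with DNA. With a tag-only sample included, the pool was incubated with 200 nmole of a random double-stranded 16-mer DNA library in Tris/NaCl/DTT/glycerol buffer at room temperature for 30 min, then crosslinked with 0.1% formaldehyde after washing, ligated by proximity, amplified and sequenced. For binding signal, each hexamer's read frequency for a factor is divided by its frequency for the tag-only sample.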

Another assay deals with T2, ELK1 (Homo sapiens, UniProt P19419 1-428).
T2 sequence: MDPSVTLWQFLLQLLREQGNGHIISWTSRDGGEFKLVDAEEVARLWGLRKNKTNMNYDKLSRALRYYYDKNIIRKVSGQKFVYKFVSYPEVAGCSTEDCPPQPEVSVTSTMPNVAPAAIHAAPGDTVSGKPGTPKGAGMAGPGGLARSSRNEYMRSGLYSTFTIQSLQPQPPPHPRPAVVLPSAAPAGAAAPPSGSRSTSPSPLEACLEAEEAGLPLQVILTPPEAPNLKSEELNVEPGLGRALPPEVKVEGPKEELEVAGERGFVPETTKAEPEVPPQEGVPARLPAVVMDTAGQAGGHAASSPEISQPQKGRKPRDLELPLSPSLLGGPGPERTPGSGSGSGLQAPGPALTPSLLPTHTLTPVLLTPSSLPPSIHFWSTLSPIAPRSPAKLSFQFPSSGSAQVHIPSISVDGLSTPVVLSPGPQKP
Particulars: protein: recombinant; tags: N-terminal GST; dsDNA, one strand shown. Summed up: as §1

The target in the next assay is T3, GABPA (Homo sapiens, UniProt Q06546 1-454).
T3 sequence: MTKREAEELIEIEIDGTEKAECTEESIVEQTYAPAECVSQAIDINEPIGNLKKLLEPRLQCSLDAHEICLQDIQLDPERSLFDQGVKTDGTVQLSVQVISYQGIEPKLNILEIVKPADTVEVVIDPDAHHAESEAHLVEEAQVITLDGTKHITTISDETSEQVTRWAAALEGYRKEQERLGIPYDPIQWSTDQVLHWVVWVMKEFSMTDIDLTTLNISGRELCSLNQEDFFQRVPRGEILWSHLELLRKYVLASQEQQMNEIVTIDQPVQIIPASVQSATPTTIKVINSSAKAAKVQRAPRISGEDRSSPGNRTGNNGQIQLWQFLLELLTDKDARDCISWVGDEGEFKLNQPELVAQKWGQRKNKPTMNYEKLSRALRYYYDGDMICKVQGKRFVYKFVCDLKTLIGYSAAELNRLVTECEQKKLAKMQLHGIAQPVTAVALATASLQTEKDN
Particulars: protein: recombinant; tags: N-terminal GST; dsDNA, one strand shown. Summed up: as §1

The next assay deals with T4, ERG (Homo sapiens, UniProt P11308 1-479).
T4 sequence: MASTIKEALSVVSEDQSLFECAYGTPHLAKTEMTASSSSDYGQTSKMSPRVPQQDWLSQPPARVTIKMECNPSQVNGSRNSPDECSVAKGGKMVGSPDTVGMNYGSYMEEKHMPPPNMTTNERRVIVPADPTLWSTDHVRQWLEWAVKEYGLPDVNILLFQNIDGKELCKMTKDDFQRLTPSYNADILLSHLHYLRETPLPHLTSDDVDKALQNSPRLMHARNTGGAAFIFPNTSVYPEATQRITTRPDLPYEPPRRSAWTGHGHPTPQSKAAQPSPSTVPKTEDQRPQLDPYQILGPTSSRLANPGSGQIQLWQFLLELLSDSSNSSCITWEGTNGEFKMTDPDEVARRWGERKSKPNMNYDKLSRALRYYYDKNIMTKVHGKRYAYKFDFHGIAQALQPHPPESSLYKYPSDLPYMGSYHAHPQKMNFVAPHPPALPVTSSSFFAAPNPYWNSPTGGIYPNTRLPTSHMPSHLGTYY
The following applies: protein: recombinant; tags: N-terminal GST; dsDNA, one strand shown. Summed up: as §1

The next assay deals with ELF1 (Homo sapiens, UniProt P32519 1-619). Particulars: protein: recombinant; tags: N-terminal GST; dsDNA, one strand shown. Summed up:
as §1

The target in the next assay is T5, EHF (Homo sapiens, UniProt Q9NZC4 1-300).
T5 sequence: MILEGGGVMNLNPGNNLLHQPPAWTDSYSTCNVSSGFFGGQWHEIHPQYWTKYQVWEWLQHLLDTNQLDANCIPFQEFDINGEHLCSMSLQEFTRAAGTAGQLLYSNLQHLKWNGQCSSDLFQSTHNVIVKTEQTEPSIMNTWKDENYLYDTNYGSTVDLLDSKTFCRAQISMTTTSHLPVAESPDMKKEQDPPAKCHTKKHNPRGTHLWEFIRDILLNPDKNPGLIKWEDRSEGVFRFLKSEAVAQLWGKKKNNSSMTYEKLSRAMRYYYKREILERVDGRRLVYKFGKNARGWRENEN
The following applies: protein: recombinant; tags: N-terminal GST; dsDNA, one strand shown. Summed up:
as §1

The target of the next assay is SPI1 (Homo sapiens, UniProt P17947 1-270). Particulars: protein: recombinant; tags: N-terminal GST; dsDNA, one strand shown. The essentials: as §1
The target in the next assay is SPIB (Homo sapiens, UniProt Q01892 1-262). The following applies: protein: recombinant; tags: N-terminal GST; dsDNA, one strand shown. Summed up: as §1
Another assay deals with T6, ELK3 (Homo sapiens, UniProt P41970 1-407).
T6 sequence: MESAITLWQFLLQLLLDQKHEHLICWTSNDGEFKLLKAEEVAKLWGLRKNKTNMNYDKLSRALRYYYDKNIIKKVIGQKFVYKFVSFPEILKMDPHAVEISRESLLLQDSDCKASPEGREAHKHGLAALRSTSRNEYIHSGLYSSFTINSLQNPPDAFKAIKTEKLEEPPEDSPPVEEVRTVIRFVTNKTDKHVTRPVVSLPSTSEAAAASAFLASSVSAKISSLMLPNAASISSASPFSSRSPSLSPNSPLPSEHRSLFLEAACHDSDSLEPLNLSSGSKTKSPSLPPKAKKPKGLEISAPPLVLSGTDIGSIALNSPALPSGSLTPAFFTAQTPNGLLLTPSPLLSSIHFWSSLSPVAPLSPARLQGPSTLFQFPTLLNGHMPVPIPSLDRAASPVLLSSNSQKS
Particulars: protein: recombinant; tags: N-terminal GST; dsDNA, one strand shown. The essentials: as §1

A further assay concerns the target T7, FEV (Homo sapiens, UniProt Q99581 1-238).
T7 sequence: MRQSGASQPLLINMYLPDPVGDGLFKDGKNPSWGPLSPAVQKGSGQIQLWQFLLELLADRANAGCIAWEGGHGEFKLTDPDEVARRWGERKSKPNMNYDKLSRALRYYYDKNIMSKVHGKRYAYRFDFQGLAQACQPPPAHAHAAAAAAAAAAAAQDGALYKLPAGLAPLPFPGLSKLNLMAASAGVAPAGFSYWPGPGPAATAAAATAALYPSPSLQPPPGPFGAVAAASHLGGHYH
Particulars: protein: recombinant; tags: N-terminal GST; dsDNA, one strand shown. The essentials: as §1

The target of a further assay is ETV5 (Homo sapiens, UniProt P41161 1-510). The following applies: protein: recombinant; tags: N-terminal GST; dsDNA, one strand shown. The essentials:
as §1

The target in another assay is HSF1 (Homo sapiens, UniProt Q00613 1-529). Particulars: protein: recombinant; tags: N-terminal GST; chain copies: 3; dsDNA, one strand shown. The essentials:
as §1

In another assay the target is T8, SPIC (Homo sapiens, UniProt Q8N5J4 1-248).
T8 sequence: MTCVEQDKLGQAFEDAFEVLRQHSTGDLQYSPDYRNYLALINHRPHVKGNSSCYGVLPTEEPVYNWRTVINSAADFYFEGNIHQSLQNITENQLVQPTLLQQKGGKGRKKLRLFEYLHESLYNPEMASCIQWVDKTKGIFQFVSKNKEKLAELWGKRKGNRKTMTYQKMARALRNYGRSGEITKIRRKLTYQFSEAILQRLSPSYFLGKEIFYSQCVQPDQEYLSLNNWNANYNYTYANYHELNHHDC
The following applies: protein: recombinant; tags: N-terminal GST; dsDNA, one strand shown. The essentials:
as §1

A further assay deals with ELF4 (Homo sapiens, UniProt Q99607 1-663). Particulars: protein: recombinant; tags: N-terminal GST; dsDNA, one strand shown. Summed up: as §1
The target of another assay is T9, ELK4 (Homo sapiens, UniProt P28324-2 1-405).
T9 sequence: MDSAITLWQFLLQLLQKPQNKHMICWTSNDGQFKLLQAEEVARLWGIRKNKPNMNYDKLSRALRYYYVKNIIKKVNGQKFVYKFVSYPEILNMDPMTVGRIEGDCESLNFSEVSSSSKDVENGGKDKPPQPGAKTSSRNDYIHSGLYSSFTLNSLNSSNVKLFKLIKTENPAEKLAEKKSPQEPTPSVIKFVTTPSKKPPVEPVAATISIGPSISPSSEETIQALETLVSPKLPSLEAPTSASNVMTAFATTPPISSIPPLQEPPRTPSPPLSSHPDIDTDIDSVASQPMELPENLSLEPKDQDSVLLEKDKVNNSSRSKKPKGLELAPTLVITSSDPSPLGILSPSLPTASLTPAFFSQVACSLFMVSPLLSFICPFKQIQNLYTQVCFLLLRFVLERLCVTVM
The following applies: protein: recombinant; tags: N-terminal GST; dsDNA, one strand shown. Summed up: as §1

For a further assay, the target named is T10, ETV2 (Homo sapiens, UniProt O00321 1-342).
T10 sequence: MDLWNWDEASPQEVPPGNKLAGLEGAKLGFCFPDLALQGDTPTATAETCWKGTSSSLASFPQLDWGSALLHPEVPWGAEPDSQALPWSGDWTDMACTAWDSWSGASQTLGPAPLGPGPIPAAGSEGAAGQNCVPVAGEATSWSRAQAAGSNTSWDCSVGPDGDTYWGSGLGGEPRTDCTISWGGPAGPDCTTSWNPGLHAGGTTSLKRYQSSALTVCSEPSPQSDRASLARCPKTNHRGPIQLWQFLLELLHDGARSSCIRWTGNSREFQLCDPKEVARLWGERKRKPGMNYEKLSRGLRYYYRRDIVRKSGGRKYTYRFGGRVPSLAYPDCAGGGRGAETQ
Particulars: protein: recombinant; tags: N-terminal GST; dsDNA, one strand shown. The essentials:
as §1

Another assay concerns the target T11, ELF3 (Homo sapiens, UniProt P78545 1-371).
T11 sequence: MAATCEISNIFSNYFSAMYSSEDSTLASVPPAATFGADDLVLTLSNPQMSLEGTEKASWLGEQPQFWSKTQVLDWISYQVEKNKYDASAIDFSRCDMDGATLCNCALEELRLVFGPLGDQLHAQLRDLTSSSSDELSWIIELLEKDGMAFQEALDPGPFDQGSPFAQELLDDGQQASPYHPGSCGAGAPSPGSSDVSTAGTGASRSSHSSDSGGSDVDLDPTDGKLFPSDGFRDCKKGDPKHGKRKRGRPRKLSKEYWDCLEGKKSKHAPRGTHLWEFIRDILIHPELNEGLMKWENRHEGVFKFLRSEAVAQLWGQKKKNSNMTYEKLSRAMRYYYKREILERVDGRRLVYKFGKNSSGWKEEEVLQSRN
The following applies: protein: recombinant; tags: N-terminal GST; dsDNA, one strand shown. Summed up:
as §1

For a further assay, the target named is CRX (Homo sapiens, UniProt O43186 1-299). Particulars: protein: recombinant; tags: N-terminal GST; dsDNA, one strand shown. Summed up: as §1
A further assay concerns the target ETV1 (Homo sapiens, UniProt P50549 1-477). The following applies: protein: recombinant; tags: N-terminal GST; dsDNA, one strand shown. Summed up: as §1

The results in this text go back to article PMC7862700, “An all-to-all approach to the identification of sequence-specific readers for epigenetic DNA modifications on cytosine”.

Chain of ELF4 (Q99607 whole entry): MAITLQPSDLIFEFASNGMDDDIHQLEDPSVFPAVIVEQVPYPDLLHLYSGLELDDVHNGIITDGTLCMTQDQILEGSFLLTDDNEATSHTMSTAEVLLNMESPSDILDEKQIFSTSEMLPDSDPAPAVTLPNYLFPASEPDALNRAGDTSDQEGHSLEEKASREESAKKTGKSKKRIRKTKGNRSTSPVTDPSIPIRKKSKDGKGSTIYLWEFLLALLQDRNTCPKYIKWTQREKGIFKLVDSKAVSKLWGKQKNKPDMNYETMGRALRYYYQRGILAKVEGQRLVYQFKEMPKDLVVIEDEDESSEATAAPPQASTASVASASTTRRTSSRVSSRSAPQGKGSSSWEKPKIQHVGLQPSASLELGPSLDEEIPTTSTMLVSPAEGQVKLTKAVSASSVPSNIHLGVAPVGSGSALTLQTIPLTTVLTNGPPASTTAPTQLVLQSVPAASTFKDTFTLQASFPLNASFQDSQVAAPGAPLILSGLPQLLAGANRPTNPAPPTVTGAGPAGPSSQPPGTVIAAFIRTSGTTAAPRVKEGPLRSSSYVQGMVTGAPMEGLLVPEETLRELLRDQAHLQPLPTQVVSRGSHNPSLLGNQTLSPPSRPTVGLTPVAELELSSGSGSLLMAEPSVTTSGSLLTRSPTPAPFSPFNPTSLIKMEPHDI
Chain of ELF1 (P32519 whole entry): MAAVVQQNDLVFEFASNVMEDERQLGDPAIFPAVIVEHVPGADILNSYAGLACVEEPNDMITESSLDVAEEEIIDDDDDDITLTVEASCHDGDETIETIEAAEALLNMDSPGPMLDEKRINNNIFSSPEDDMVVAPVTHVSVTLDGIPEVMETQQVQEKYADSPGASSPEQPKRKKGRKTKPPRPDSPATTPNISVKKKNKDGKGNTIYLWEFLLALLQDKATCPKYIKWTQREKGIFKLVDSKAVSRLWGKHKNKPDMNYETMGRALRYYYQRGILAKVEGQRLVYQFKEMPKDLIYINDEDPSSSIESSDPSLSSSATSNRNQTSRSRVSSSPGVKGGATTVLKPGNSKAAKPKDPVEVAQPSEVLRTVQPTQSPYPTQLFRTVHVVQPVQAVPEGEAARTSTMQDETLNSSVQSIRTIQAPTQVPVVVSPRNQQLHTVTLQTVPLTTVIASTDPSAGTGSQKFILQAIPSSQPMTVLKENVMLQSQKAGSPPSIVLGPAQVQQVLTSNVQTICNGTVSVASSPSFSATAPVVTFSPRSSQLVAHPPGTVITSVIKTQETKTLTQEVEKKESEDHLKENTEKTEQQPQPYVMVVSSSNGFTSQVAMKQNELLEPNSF
Chain of CRX (O43186 whole entry): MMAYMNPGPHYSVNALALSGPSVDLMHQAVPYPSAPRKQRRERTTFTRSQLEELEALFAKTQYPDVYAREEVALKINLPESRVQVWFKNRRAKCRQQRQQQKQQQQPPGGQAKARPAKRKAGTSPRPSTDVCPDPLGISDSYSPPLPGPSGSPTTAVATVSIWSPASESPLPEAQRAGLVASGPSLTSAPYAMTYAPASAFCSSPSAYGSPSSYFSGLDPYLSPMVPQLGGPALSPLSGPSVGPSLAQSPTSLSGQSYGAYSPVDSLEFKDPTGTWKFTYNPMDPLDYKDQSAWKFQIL
Chain of ETV5 (P41161 whole entry): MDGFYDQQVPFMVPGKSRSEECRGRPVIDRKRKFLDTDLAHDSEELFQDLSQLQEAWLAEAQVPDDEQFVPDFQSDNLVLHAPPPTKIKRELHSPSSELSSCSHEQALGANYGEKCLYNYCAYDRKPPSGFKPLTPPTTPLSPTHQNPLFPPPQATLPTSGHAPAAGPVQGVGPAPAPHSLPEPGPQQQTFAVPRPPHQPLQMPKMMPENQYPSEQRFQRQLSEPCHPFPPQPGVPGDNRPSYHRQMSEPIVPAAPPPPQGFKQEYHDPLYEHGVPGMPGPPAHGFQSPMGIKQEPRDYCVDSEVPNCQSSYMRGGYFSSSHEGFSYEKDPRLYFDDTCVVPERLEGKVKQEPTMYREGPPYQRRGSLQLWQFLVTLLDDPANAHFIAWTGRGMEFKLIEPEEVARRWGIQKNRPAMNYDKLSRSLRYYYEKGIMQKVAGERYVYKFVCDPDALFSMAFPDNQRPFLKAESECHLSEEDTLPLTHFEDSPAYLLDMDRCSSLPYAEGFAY
Chain of HSF1 (Q00613 whole entry): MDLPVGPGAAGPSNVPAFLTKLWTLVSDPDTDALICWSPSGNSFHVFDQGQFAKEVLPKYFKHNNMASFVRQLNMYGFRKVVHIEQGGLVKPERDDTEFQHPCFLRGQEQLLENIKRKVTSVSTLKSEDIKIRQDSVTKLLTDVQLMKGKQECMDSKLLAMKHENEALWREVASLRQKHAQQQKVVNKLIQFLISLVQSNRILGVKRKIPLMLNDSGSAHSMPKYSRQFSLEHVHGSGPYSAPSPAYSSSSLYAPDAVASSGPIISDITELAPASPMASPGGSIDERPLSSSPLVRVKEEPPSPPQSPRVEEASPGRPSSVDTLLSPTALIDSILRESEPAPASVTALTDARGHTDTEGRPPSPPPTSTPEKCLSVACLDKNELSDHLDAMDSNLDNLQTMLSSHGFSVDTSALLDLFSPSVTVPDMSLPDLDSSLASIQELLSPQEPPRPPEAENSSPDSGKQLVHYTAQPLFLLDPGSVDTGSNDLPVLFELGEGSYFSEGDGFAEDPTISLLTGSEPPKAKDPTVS
Chain of SPIB (Q01892 whole entry): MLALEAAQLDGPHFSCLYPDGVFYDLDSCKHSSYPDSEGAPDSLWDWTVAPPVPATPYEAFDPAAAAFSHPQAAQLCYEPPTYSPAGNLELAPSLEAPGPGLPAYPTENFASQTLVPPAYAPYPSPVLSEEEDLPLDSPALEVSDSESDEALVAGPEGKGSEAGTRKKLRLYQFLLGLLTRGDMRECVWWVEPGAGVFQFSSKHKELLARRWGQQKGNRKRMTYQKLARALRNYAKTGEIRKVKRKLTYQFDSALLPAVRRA
Chain of ETV1 (P50549 whole entry): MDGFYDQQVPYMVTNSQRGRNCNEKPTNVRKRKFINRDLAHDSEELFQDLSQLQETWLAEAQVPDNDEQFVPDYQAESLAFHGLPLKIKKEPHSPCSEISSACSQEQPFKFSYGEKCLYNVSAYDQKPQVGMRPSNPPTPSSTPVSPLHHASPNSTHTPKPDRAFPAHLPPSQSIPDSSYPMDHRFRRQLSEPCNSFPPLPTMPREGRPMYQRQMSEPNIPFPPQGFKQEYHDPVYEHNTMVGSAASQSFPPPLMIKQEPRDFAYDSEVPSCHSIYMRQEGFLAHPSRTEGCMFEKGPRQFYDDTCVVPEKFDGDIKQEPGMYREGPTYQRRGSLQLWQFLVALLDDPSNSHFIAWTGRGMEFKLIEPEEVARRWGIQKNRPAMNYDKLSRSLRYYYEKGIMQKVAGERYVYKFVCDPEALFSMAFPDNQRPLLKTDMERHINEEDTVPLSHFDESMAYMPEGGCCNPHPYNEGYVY

With CTGGCA, the binding signal was 1.33 fold enrichment (6-mer frequency, TF over GST control) with FLI1; 1.28 fold enrichment (6-mer frequency, TF over GST control) with ELK1; 1.39 fold enrichment (6-mer frequency, TF over GST control) with GABPA; 1.2 fold enrichment (6-mer frequency, TF over GST control) with ERG; 1.26 fold enrichment (6-mer frequency, TF over GST control) with ELF1; 1.23 fold enrichment (6-mer frequency, TF over GST control) with EHF. Also, the binding signal with SPI1 was 1.22 fold enrichment (6-mer frequency, TF over GST control); with SPIB, 1.29 fold enrichment (6-mer frequency, TF over GST control); with ELK3, 1.43 fold enrichment (6-mer frequency, TF over GST control); in the assay with FEV, 1.27 fold enrichment (6-mer frequency, TF over GST control); in the assay with ETV5, 1.21 fold enrichment (6-mer frequency, TF over GST control); with HSF1, 1.62 fold enrichment (6-mer frequency, TF over GST control). For the same sequence, the binding signal is 1.28 fold enrichment (6-mer frequency, TF over GST control) in the assay with SPIC; 1.35 fold enrichment (6-mer frequency, TF over GST control) with ELF4; 1.27 fold enrichment (6-mer frequency, TF over GST control) in the assay with ELK4; 1.49 fold enrichment (6-mer frequency, TF over GST control) with ETV2; 1.3 fold enrichment (6-mer frequency, TF over GST control) in the assay with ELF3; 1.19 fold enrichment (6-mer frequency, TF over GST control) with CRX. Also, in the assay with ETV1, the binding signal was 1.27 fold enrichment (6-mer frequency, TF over GST control).
